The results in this text go back to PubChem BioAssay AID1529 (NMMLSC, 2009).

Among all 290,000 compounds or so, about 4,200 (1.4%) were called active. This is one part of a sample in which actives are shown more often than they occur.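 The calls were made as follows: active = binding response more than 3 SD above or below the average of its plate-row segment, actives on both sides; inconclusive = wells at one plate position flagged as instrument error; inactive = the rest.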

Sequence of Mitogen-activated protein kinase kinase kinase 3 (Homo sapiens) (Q99759 whole entry, looked up): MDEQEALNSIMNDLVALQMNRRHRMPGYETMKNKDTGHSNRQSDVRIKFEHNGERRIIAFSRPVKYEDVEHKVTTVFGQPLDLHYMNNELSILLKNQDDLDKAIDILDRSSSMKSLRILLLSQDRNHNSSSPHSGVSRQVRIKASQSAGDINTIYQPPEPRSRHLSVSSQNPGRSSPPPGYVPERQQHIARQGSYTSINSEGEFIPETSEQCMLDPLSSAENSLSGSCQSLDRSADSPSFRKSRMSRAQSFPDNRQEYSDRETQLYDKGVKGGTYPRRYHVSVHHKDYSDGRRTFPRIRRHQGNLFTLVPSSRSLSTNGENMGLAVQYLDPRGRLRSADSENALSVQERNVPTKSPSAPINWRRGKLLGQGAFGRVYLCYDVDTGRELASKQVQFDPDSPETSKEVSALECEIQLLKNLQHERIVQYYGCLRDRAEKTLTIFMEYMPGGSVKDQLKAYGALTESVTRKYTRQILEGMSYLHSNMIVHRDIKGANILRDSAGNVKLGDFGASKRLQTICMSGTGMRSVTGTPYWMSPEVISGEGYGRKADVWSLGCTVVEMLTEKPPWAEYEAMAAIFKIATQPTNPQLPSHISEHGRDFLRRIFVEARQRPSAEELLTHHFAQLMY

This experiment has as its target Mitogen-activated protein kinase kinase kinase 3 (Homo sapiens) (UniProt Q99759). Nature of the experiment: compounds raising or lowering MEK5 association with MEKK3 PB1 – biochemical, wildtype MEKK3, multiplex bead flow cytometry, Alexa488-MEK5, primary screen (AID 1529).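 Also: Alexa488 bead fluorescence after subtracting the streptavidin-only scavenger bead signal.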 As to conditions: bead-based flow cytometry, Alexa488-MEK5 binding to MEKK3; at 10 µM; actives lie on both sides; 0 = blocked by unlabeled MEK5, 100 = vehicle. For orientation: A flow cytometer gives signals particle by particle.
As to `CN(CCNC(=O)c1cc2c(-c3ccccc3F)nn(C)c2s1)C1CCCCC1`, the binding response (% of control) was 108% (inactive).
In the case of `N#Cc1ccc(CSc2ncccn2)cc1`, the binding response (% of control) was 101% (inactive).
Turning to `Cc1cccnc1NC(=O)Cn1c(=O)oc2ccccc21`, the binding response (% of control) is 103% (inactive).
Consider `CCOc1cc(C2C(C(=O)OC)=CN(C3CCCC3)C=C2C(=O)OC)cc(Br)c1O`, for which the binding response (% of control) is 80% [inhibitor] (active).
In the case of `CC(=O)c1c(C)oc2ccc(NS(=O)(=O)c3ccc(C(=O)O)cc3)cc12`, the binding response (% of control) is 99% (inactive).
Consider `Cn1c(=O)c2c(nc(NCCc3ccccc3)n2Cc2ccccc2)n(C)c1=O`, for which the binding response (% of control) is 96% (inactive).
As for `Cc1cc(Cl)ccc1OCc1nc(-c2ccncc2)no1`, the figure is 73% [inhibitor] (active); as for `COc1ccc(C(=O)OCC(=O)Nc2cccc(C(C)=O)c2)cc1OC`, 100% (inactive); as for `FC(F)(F)c1nnc2c3ccccc3c(Cl)nn12`, 107% (inactive).
Regarding `CC1CCC2(CC1)NC(=O)N(CC(=O)c1ccc3c(c1)OCO3)C2=O` (stereo not given), the binding response (% of control) was 99% (inactive).
With `CC1(C)OC(=O)N2CCc3ccccc3C21C` (stereo not given) the figure was 129% (active); with `COc1cc(OC)cc(C(=O)OCC(=O)Nc2sccc2C(N)=O)c1`, 97% (inactive); with `O=C(Nc1ccc(C(=O)O)cc1)/C(=C/c1ccc([N+](=O)[O-])cc1)NC(=O)c1ccccc1`, 97% (inactive).
Regarding `Cc1ccc2c(c1)N(C(=O)CCC(=O)NCc1cccnc1)CCO2`, the binding response (% of control) is 100% (inactive).
For `Cc1nc(-c2ccccc2)sc1C1(C)CC(c2cccnc2)=NO1` (stereo not given), the binding response (% of control) is 104% (inactive).
In the case of `Cc1nc(-c2ccc(Cl)cc2)sc1C1(C)CC(c2ccc(Br)cc2)=NO1` (stereo not given), the binding response (% of control) was 100% (inactive).
Regarding `COc1ccc2c(c1)C(=C(C#N)C#N)C(=O)N2CCc1ccccc1`, the binding response (% of control) is 96% (inactive).
Regarding `CCOC(=O)Cc1csc(NC(=O)CSc2ccc(Br)cc2)n1`, the binding response (% of control) was 107% (inactive).
For the molecule `CC(=O)N(C)c1ccc(NC(=O)Nc2cccc3ccccc23)cc1`, the binding response (% of control) is 103% (inactive).
As to `COc1ccc(OCCC(=O)c2ccc(OC)cc2)cc1`, the binding response (% of control) is 102% (inactive).
On to `CCCC[C@@H]1CN=C(N)N1CCCC`, for which the binding response (% of control) was 89% (inactive).
As to `CCc1cccc(CC)c1NC(=S)NCc1ccc2[nH]c(C)cc2c1`, the binding response (% of control) is 106% (inactive).
Consider `COCc1cc(C)nc2sc(C(=O)NC3CCCCC3)c(N)c12`, for which the binding response (% of control) is 101% (inactive).
As to `Cc1c(C)n(Cc2ccc(Cl)cc2)c2ccc(C(=O)NCCCN3CCOCC3)cc12`, the binding response (% of control) is 106% (inactive).
In the case of `CCC(C)NC(=O)C1c2ccccc2Oc2ccccc21` (stereo not given), the binding response (% of control) is 71% (inactive).
Consider `COc1ccc(CNC(=O)C2CCN(S(C)(=O)=O)CC2)cc1`, for which the binding response (% of control) was 39% [inhibitor] (active).
As to `CC(=O)Nc1ccc(-c2csc(NC(=O)Nc3ccccc3)n2)cc1`, the binding response (% of control) is 101% (inactive).
With `CCOC(=O)C(NS(=O)(=O)c1ccc(C)cc1)(C(F)(F)F)P(=O)(OCC(C)C)OCC(C)C` (stereo not given) the figure was 140% (active); with `COc1ccc(/C=C2\SC(=O)N(CCC(=O)NCCCn3ccnc3)C2=O)cc1`, 100% (inactive); with `COc1cc(C(C)=O)ccc1OC(=O)CN1C(=O)c2ccccc2C1=O`, 102% (inactive).
`COc1ccc2nc(C)cc(Nc3cccc(C(=O)O)c3)c2c1`: the binding response (% of control) was 106% (inactive).
With `COc1ccc(NC(=O)COc2ccc(C(=O)c3ccc(F)cc3)cc2)cc1S(N)(=O)=O`, the binding response (% of control) is 100% (inactive).
As to `COc1cc(NC(=O)CN2C(=O)NC(C)(c3ccc(OC(F)F)cc3)C2=O)cc(OC)c1OC` (stereo not given), the binding response (% of control) was 100% (inactive).
With `COc1ccc(Cc2nc3ccc(C(=O)N4CCC(N(C)C)C4)cc3o2)cc1` (stereo not given), the binding response (% of control) is 97% (inactive).
Turning to `CCCc1cc(=S)n2c([nH]c3ccccc32)c1C#N`, the binding response (% of control) was 1% [inhibitor] (active).
With `Cc1cc(=O)cc(C)n1-c1ccc(Cl)c(Cl)c1` the figure was 96% (inactive); with `CCOC(=O)CNC(=O)CSc1nnc(COc2ccc(Cl)cc2)n1CC`, 96% (inactive).
With `COCCCNC(=S)N(CCN(C)C)Cc1cc2cc3c(cc2[nH]c1=O)OCCO3`, the binding response (% of control) was 101% (inactive).
`CN(c1ccccc1)c1ccc(/C=c2\s/c(=C(/C#N)C(=O)C(C)(C)C)n(Cc3ccco3)c2=O)cc1`: the binding response (% of control) was 47% [inhibitor] (active).
As for `O=C(Cn1cnc([N+](=O)[O-])n1)NCCc1ccccc1`, the figure is 102% (inactive); as for `CC(C)(C)NC(=O)c1cccc(NC(=O)Cc2ccc(Br)cc2)c1`, 163% (active); as for `O=C(NCCN1CCN(C(=O)c2cccc([N+](=O)[O-])c2)CC1)C(=O)NCc1ccc(Cl)cc1`, 105% (inactive).
Regarding `COc1ccc(-c2noc(CNC(=O)C(C)Oc3ccccc3)n2)cc1` (stereo not given), the binding response (% of control) is 99% (inactive).
As for `Cc1c(C)c(C)c2[nH]c(=S)[nH]c2c1C`, the figure is 101% (inactive); as for `Cc1cccc(Nc2nc(NCCO)nc(N3CCCC3)n2)c1`, 106% (inactive).
As to `CCOC(=O)CC1(NC(=O)c2cc(COc3cncc(Cl)c3)on2)CCCCC1`, the binding response (% of control) was 103% (inactive).
With `CCCCc1nnc(NC(=O)CSc2nc(C)cc(=O)[nH]2)s1` the figure was 98% (inactive); with `Cc1no[n+]([O-])c1COc1ccccc1/C=C1\NC(=S)NC1=O`, 126% (active); with `COc1ccc(NCCc2ccccn2)cc1`, 108% (inactive).
As for `CCCCn1c(SCC(=O)NCCc2ccc(OC)c(OC)c2)nc2c1c(=O)n(C)c(=O)n2C`, the figure is 0% [inhibitor] (active).
As for `CCOC(=O)N1CCN(CCC(=O)Nc2cc(OC)ccc2OC)CC1`, the figure is 96% (inactive); as for `COc1cc(C2C(C(=O)Nc3ccc(F)cc3)=C(C)Nc3nc(CCCO)nn32)cc(OC)c1OC` (stereo not given), 104% (inactive); as for `O=C(c1ccc(Br)o1)N(c1ccccn1)C1CCCCC1`, 131% (active).
Regarding `CCCCCc1c(C)nc(N2CCN(Cc3ccc4c(c3)OCO4)CC2)[nH]c1=O`, the binding response (% of control) is 98% (inactive).
With `CC1(C)Cc2cccc(OCC(N)=O)c2O1` the figure was 100% (inactive); with `COc1ccccc1CN1CCCC(N2CCN(c3ccc(F)cc3)CC2)C1` (stereo not given), 104% (inactive).
In the case of `COCOc1cc(O)c(C(=O)/C=C/c2ccc(OCOC)c(OCOC)c2)c(OCOC)c1`, the binding response (% of control) is 104% (inactive).
On to `O=C(NCC1CCCCC1)c1cc(S(=O)(=O)N2CCCCC2)ccc1N1CCOCC1`, for which the binding response (% of control) is 4% [inhibitor] (active).
In the case of `Cc1onc(-c2ccccc2)c1C(=O)NNC(=S)NC(=O)c1ccc(F)cc1`, the binding response (% of control) is 98% (inactive).
With `COCc1ccc(C(=O)NC2CC(C)(C)Cc3c2cnn3-c2ccc(C)cc2)o1` (stereo not given), the binding response (% of control) is 97% (inactive).
